{"source": "the supplement of paper PMC8728848", "experiment_in_all_cases": "glycan array binding signal (z-score within array); higher = stronger binding", "details_in_all_cases": "glycan notation: IUPAC condensed, linker removed", "key": {"[1]": {"target": "Fuc(a1-2)Gal(b1-4)Glc", "method_in_brief": "(§1)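 The binding signal is a Z-score computed within each array. Data were drawn from 3228 arrays in the Consortium for Functional Glycomics database, restricted to those with a known protein sequence. Scores were averaged over arrays of the same protein sequence at different concentrations or buffers, and over linkers, and negative values can be taken as non-binding.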"}, "[2]": {"target": "Fuc(a1-2)[GalNAc(a1-3)]Gal(b1-3)GalNAc(b1-3)Gal(a1-4)Gal(b1-4)Glc", "method_in_brief": "as §1"}, "[3]": {"target": "Fuc(a1-2)[GalNAc(a1-3)]Gal(b1-3)GlcNAc(b1-2)Man(a1-3)[Fuc(a1-2)[GalNAc(a1-3)]Gal(b1-3)GlcNAc(b1-2)Man(a1-6)]Man(b1-4)GlcNAc(b1-4)GlcNAc", "method_in_brief": "as §1"}, "[4]": {"target": "Fuc(a1-2)[GalNAc(a1-3)]Gal(b1-3)GlcNAc(b1-2)Man(a1-3)[Fuc(a1-2)[GalNAc(a1-3)]Gal(b1-3)GlcNAc(b1-2)Man(a1-6)]Man(b1-4)GlcNAc(b1-4)[Fuc(a1-6)]GlcNAc", "method_in_brief": "as §1"}, "[5]": {"target": "Fuc(a1-2)[GalNAc(a1-3)]Gal(b1-4)GlcNAc(b1-6)GalNAc", "method_in_brief": "as §1"}, "[6]": {"target": "Fuc(a1-3)GlcNAc", "method_in_brief": "as §1"}, "[7]": {"target": "Fuc(a1-3)[Gal(b1-4)]GlcNAc(b1-3)Gal(b1-4)[Fuc(a1-3)]GlcNAc(b1-3)Gal(b1-4)[Fuc(a1-3)]GlcNAc", "method_in_brief": "as §1"}, "[8]": {"target": "Fuc(a1-3)[Gal(b1-4)]GlcNAc6S", "method_in_brief": "as §1"}, "[9]": {"target": "Fuc(a1-3)[GalNAc(b1-4)]GlcNAc6S", "method_in_brief": "as §1"}, "[10]": {"target": "Gal(a1-3)Gal", "method_in_brief": "as §1"}, "[11]": {"target": "Gal(a1-3)Gal(b1-4)GlcNAc", "method_in_brief": "as §1"}, "[12]": {"target": "Gal(a1-3)Gal(b1-4)[Fuc(a1-3)]GlcNAc(b1-2)Man(a1-3)[Gal(a1-3)Gal(b1-4)[Fuc(a1-3)]GlcNAc(b1-2)Man(a1-6)]Man(b1-4)GlcNAc(b1-4)GlcNAc", "method_in_brief": "as §1"}, "[13]": {"target": "Gal(b1-3)GalNAc(a1-3)[Fuc(a1-2)]Gal(b1-4)Glc", "method_in_brief": "as §1"}, "[14]": {"target": "Gal(b1-3)GlcNAc(b1-6)GalNAc", "method_in_brief": "as §1"}, "[15]": {"target": "Gal(b1-3)[GlcNAc(b1-6)]GalNAc", "method_in_brief": "as §1"}, "[16]": {"target": "Gal(b1-3)[Neu5Ac(a2-6)]GalNAc", "method_in_brief": "as §1"}, "[17]": {"target": "Gal(b1-4)GlcNAc(a1-6)Gal(b1-4)GlcNAc", "method_in_brief": "as §1"}, "[18]": {"target": "Gal(b1-4)GlcNAc(b1-2)[Gal(b1-4)GlcNAc(b1-4)]Man(a1-3)[Gal(b1-4)GlcNAc(b1-2)Man(a1-6)]Man(b1-4)GlcNAc(b1-4)GlcNAc", "method_in_brief": "as §1"}, "[19]": {"target": "Gal(b1-4)GlcNAc(b1-2)[Gal(b1-4)GlcNAc(b1-6)]Man(a1-6)[GlcNAc(b1-4)][Gal(b1-4)GlcNAc(b1-2)Man(a1-3)]Man(b1-4)GlcNAc(b1-4)GlcNAc", "method_in_brief": "as §1"}, "[20]": {"target": "Gal(b1-4)GlcNAc(b1-3)Gal(b1-3)GlcNAc", "method_in_brief": "as §1"}, "[21]": {"target": "Gal(b1-4)GlcNAc(b1-3)Gal(b1-4)GlcNAc(b1-2)Man(a1-3)[Gal(b1-4)GlcNAc(b1-3)Gal(b1-4)GlcNAc(b1-2)Man(a1-6)]Man(b1-4)GlcNAc(b1-4)GlcNAc", "method_in_brief": "as §1"}, "[22]": {"target": "Gal(b1-4)GlcNAc(b1-3)Gal(b1-4)GlcNAc(b1-3)Gal(b1-4)GlcNAc(b1-3)Gal(b1-4)GlcNAc(b1-3)Gal(b1-4)GlcNAc(b1-2)[Gal(b1-4)GlcNAc(b1-3)Gal(b1-4)GlcNAc(b1-3)Gal(b1-4)GlcNAc(b1-3)Gal(b1-4)GlcNAc(b1-3)Gal(b1-4)GlcNAc(b1-6)]Man(a1-6)[Gal(b1-4)GlcNAc(b1-3)Gal(b1-4)GlcNAc(b1-3)Gal(b1-4)GlcNAc(b1-3)Gal(b1-4)GlcNAc(b1-3)Gal(b1-4)GlcNAc(b1-2)Man(a1-3)]Man(b1-4)GlcNAc(b1-4)[Fuc(a1-6)]GlcNAc", "method_in_brief": "as §1"}, "[23]": {"target": "Gal(b1-4)GlcNAc(b1-3)Gal(b1-4)GlcNAc(b1-3)GalNAc", "method_in_brief": "as §1"}, "[24]": {"target": "Gal(b1-4)GlcNAc(b1-3)Gal(b1-4)GlcNAc(b1-3)[Gal(b1-4)GlcNAc(b1-3)Gal(b1-4)GlcNAc(b1-6)]GalNAc", "method_in_brief": "as §1"}, "[25]": {"target": "Gal(b1-4)GlcNAc(b1-6)[Gal(b1-4)GlcNAc(b1-3)]GalNAc", "method_in_brief": "as §1"}, "[26]": {"target": "Gal(b1-4)GlcNAc6P", "method_in_brief": "as §1"}, "[27]": {"target": "Gal3S(b1-4)[Fuc(a1-3)]GlcNAc", "method_in_brief": "as §1"}, "[28]": {"target": "Gal3S6S(b1-4)GlcNAc", "method_in_brief": "as §1"}, "[29]": {"target": "GalNAc(b1-4)GlcNAc6S", "method_in_brief": "as §1"}, "[30]": {"target": "GalNAc4S6S(b1-4)GlcNAc", "method_in_brief": "as §1"}}, "note": "About 410 targets per protein were measured; listed, in parts, are those with the strongest signals and a random draw of the rest.", "data": [{"binder": "Actd5 (Actinidia), P84527 (protein) ISSCNGPCRDLNDCDGQLICIKGKCNDDPQVGTHICRGTTHSHQPGGCKPSGTLTCRGKSYPTYDCSPPVTSSTPAKLTNNDFSEGGDDGGPSECDESYHNNNERIVALSTGWYNGGSRCGKMIRITASNGKSVSAKVVDECDSRHGCDKEHAGQPPCRNNIVDGSNAVWSALGLDKNVGVVDITWSMA", "values": [{"measurement": "glycan array binding signal (z-score)", "setting": "[1]", "result": -1.21}, {"measurement": "glycan array binding signal (z-score)", "setting": "[2]", "result": -0.038}, {"measurement": "glycan array binding signal (z-score)", "setting": "[3]", "result": 0.017}, {"measurement": "glycan array binding signal (z-score)", "setting": "[4]", "result": 1.21}, {"measurement": "glycan array binding signal (z-score)", "setting": "[5]", "result": -0.865}, {"measurement": "glycan array binding signal (z-score)", "setting": "[6]", "result": -0.676}, {"measurement": "glycan array binding signal (z-score)", "setting": "[7]", "result": -0.828}, {"measurement": "glycan array binding signal (z-score)", "setting": "[8]", "result": 0.273}, {"measurement": "glycan array binding signal (z-score)", "setting": "[9]", "result": -1.21}, {"measurement": "glycan array binding signal (z-score)", "setting": "[10]", "result": -0.145}, {"measurement": "glycan array binding signal (z-score)", "setting": "[11]", "result": 0.17}, {"measurement": "glycan array binding signal (z-score)", "setting": "[12]", "result": 2.94}, {"measurement": "glycan array binding signal (z-score)", "setting": "[13]", "result": -0.318}, {"measurement": "glycan array binding signal (z-score)", "setting": "[14]", "result": -0.821}, {"measurement": "glycan array binding signal (z-score)", "setting": "[15]", "result": -0.2}, {"measurement": "glycan array binding signal (z-score)", "setting": "[16]", "result": -1.12}, {"measurement": "glycan array binding signal (z-score)", "setting": "[17]", "result": -0.614}, {"measurement": "glycan array binding signal (z-score)", "setting": "[18]", "result": 0.256}, {"measurement": "glycan array binding signal (z-score)", "setting": "[19]", "result": 0}, {"measurement": "glycan array binding signal (z-score)", "setting": "[20]", "result": -0.59}, {"measurement": "glycan array binding signal (z-score)", "setting": "[21]", "result": 3.9}, {"measurement": "glycan array binding signal (z-score)", "setting": "[22]", "result": 0.644}, {"measurement": "glycan array binding signal (z-score)", "setting": "[23]", "result": 2.99}, {"measurement": "glycan array binding signal (z-score)", "setting": "[24]", "result": 2.99}, {"measurement": "glycan array binding signal (z-score)", "setting": "[25]", "result": -0.2}, {"measurement": "glycan array binding signal (z-score)", "setting": "[26]", "result": -1.05}, {"measurement": "glycan array binding signal (z-score)", "setting": "[27]", "result": -0.319}, {"measurement": "glycan array binding signal (z-score)", "setting": "[28]", "result": 0.094}, {"measurement": "glycan array binding signal (z-score)", "setting": "[29]", "result": -0.111}, {"measurement": "glycan array binding signal (z-score)", "setting": "[30]", "result": -0.058}]}]}
